This is an account of results in PubChem BioAssay (Tox21).

Structures are written as SMILES. “And” between values parts separate entries of the source, which are not always exact repeats. Equal entries are not always repeated. Inconclusive results are not listed. A call without a number means that no potency is given here. The source made the active and inactive calls. The call rests on the fitted dose curve; in most records, active means well fitted cell-killing curve with a large enough effect in the repeat runs; inconclusive means weak or mixed curves, or effect the other way; inactive means flat fitted curve, though single readings scatter.
Potency means the concentration at half of the fitted maximal effect.

This test is described as follows: qHTS assay to identify small molecule agonists of the androgen receptor (AR) signaling pathway in the presence of an antagonist - cell viability counter screen (AID 1259379). Further: nearly all actives have a fitted effect of over 25% in size. The conditions noted are these: MDA-kb2 viability, CellTiter-Fluor, 16 h; series mostly up to 92.4 µM. An excerpt: National Center for Advancing Translational Sciences [NCATS]
NIH Chemical Genomics Center [NCGC]
U.S. Environmental Protection Agency [EPA]
National Institutes of Environmental Health Sciences [NIEHS]
National Toxicology Program [NTP]
U.S. Food and Drug Administration [FDA]
Androgen receptor (AR) is an important member of nuclear receptor family. Its signaling plays a critical role in AR-dependent prostate cancer and other androgen related diseases. Considerable attention has been given in the past decades to develop methods to study and screen for the environmental chemicals that have the potential to interfere with metabolic homeostasis, reproduction, developmental and behavioral functions. Therefore AR binding assay for screening against androgen agonists and antagonists can be used to identify potential endocrine disruptors.
MDA-kb2 cells (from ATCC, deposited by Wilson et al.) are human breast carcinoma cells that were stably transfected with a luciferase reporter gene under control of the MMTV promoter that contains response elements for both androgen receptor (AR) and glucocorticoid receptor (GR). This particular screening for measuring luciferase reporter gene activity using MDA-kb2 cells against Tox21 10K library compounds is a confirmation study on agonist mode screening in the presence of AR-antagonist compound (Nilutamide) at 3.0uM final concentration. The cytotoxicity of the compounds was tested in parallel by measuring the cell viability using CellTiter-Fluor assay system (Promega, Madison, WI) in the same wells.
Tox21 Assay Protocol Summary:
MDA-kb2 cells (cells cultured without CO2) were dispensed at 3,000 cells/well in 4uL of culture medium into white wall/solid-bottom 1536-well plates (Corning Life Sciences, Corning, NY) using a Multidrop Combi (Thermo Fisher Scientific Inc., Waltham, MA) dispenser. The assay plates were incubated at 37C and 0% CO2 for 5hr. One uL of 3.0uM (final concentration) Nilutamide or assay buffer was added using two separate tips of Flying Reagent Dispenser (FRD, Aurora Discovery, San Diego, CA). Then 23nL of compounds dissolved in DMSO at 15 concentrations and positive controls were transferred to the assay plates using a Pintool station (Wako, San Diego, CA). The assay plates were incubated at 37C and 0% CO2 for 16 hr. After 15hr incubation at 37C, 1uL/well CellTiter-Fluor reagent (Promega Corporation) was added to each well of the assay plates using FRD. After 1hr incubation at 37C and 0% CO2, the fluorescence signal was measured using a ViewLux plate reader (PerkinElmer, Shelton, CT).
(Quantitative high-throughput screening tests each substance at several concentrations.)
In the case of `CCCCC/C=C\C/C=C\CCCCCCCC(=O)O`, the Potency result was “inactive”.

In the case of `CCCCCCCCCCOC(=O)c1ccccc1C(=O)OCCCCCCCC`, the Potency result was “inactive”. For the compound `CCCC(=O)OCOC(=O)C1=C(C)NC(C)=C(C(=O)OC)C1c1cccc(Cl)c1Cl` (stereo not given), the Potency entry was “inactive”. In the case of `CCOC(=O)NNc1ccc(N(CC)CC(C)O)nn1` (stereo not given), the Potency result was “inactive”. With `Nc1nc2c(ncn2COCCO)c(=O)[nH]1` the entry was “inactive”; with `CC(N=C(NC#N)Nc1ccncc1)C(C)(C)C` (stereo not given), “inactive”; with `O=C(O)c1cc(=O)c2ccccc2o1`, “inactive”. For `CCC(C)(CCC(C)C)C(=O)[O][Sn]([CH3])([CH3])[O]C(=O)C(C)(CC)CCC(C)C` (stereo not given), the Potency entry was “inactive”. Under `CC(C)(C)NSc1nc2ccccc2s1` stands “inactive”; under `CCCCCC(C)OC(=O)COc1ccc(Cl)c2cccnc12` (stereo not given), “inactive”. Under `CCCCCCCCCCCCCC[N+](C)(C)C` stands 33.2 µM (active) and 24.3 µM (active) and 10.6 µM (active); under `Cc1nc(-c2ccc(Cl)cc2)oc1COC(C)(C)C(=O)O`, “inactive”. For `CC(C)=CCC1=C(O)c2ccccc2C(=O)C1=O`, the Potency was 43 µM (active). As to `CC[N+](CC)(CC)CCOc1ccc(/C=C/c2ccccc2)cc1`, the Potency is 9.44 µM (active). With `COCCOc1cc2cc(C(=O)NC3CCN(C(C)C)CC3)n(CC(=O)Nc3ccc(Cl)cn3)c2cn1`, the Potency entry is “inactive”. Consider `CNc1ccc([N+](=O)[O-])cc1`, for which the Potency is 48.7 µM (active). `c1ccsc1`: the Potency entry was “inactive”.

Turning to `CCCCCC/C=C\CCCCCCCC(=O)O`, the Potency entry was “inactive”. As to `CCC(COC(=O)CCS)(COC(=O)CCS)COC(=O)CCS`, the Potency entry is “inactive”.

As to `CC1(C)CCC[C@]2(C)[C@H]3CC(=O)O[C@]3(C)CC[C@@H]12`, the Potency result was “inactive”. With `C#CC1(O)CC[C@H]2[C@@H]3CCC4=CCCC[C@@H]4[C@H]3CC[C@@]21C` (stereo not given in full) the entry was “inactive”.

Turning to `Cc1ccc(N/N=c2\c(=O)cc/c(=N\Nc3ccc(S(=O)(=O)O)cc3)c2=O)c(C)c1`, the Potency is 27.3 µM (active). Consider `O[C@@H]([C@H](O)[C@H](O)CBr)[C@H](O)CBr`, for which the Potency result is “inactive”.

Take `COc1cc(/C=C/c2ccccc2)oc(=O)c1`: the Potency result is “inactive”. Take `CC(C)OC(=O)C(O)(CC(=O)O)CC(=O)O`: the Potency entry was “inactive”. For `CCCCCCCCCCCCOCCOCCOCCOCCOCCOCCOCCOCCOCCO`, the Potency is 13.3 µM (active).

On to `O=C(Nc1ccc2c(O)c(N=Nc3ccc(N=Nc4ccc(S(=O)(=O)O)cc4)cc3)c(S(=O)(=O)O)cc2c1)c1ccccc1`, for which the Potency is 21.7 µM (active).

Regarding `O=S(=O)(O)c1ccc(N=Nc2c(O)ccc3ccccc23)cc1`, the Potency was 27.3 µM (active). With `COc1cc(S(=O)(=O)O)c(C)cc1N=Nc1c(O)ccc2cc(S(=O)(=O)O)ccc12`, the Potency is 27.3 µM (active). On to `ClCCl`, for which the Potency result was “inactive”.

On to `CC1=CCC(=C(C)C)CC1`, for which the Potency result is “inactive”.

With `CC(=O)CC(=O)Nc1ccc(S(=O)(=O)O)cc1`, the Potency result is “inactive”.

Regarding `Nc1nc(-c2ccccc2)cs1`, the Potency result was “inactive”.

With `CC(=O)OCC=C(C)C`, the Potency entry was “inactive”. Take `CCCCCCOC(=O)C(C)CC` (stereo not given): the Potency entry was “inactive”. With `Nc1ccc(NCCO)c([N+](=O)[O-])c1` the figure was 48.6 µM (active). Under `Cc1cc(C(C)(C)C)c(O)c(C)c1Cn1c(=O)n(Cc2c(C)cc(C(C)(C)C)c(O)c2C)c(=O)n(Cc2c(C)cc(C(C)(C)C)c(O)c2C)c1=O` stands “inactive”; under `C=Cc1cccc(C)c1`, “inactive”; under `CC(C)(C)c1ccc(C(O)CCCN2CCC(C(O)(c3ccccc3)c3ccccc3)CC2)cc1` (stereo not given), 23.7 µM (active). As to `COc1c(C)c2c(c(O)c1C/C=C(\C)CCC(=O)OCCN1CCOCC1)C(=O)OC2`, the Potency result was “inactive”.
